Among the data in the supplement of paper PMC6555819 are PBM binding z-score values, retold here.

For this experiment, the system named is RXRa DBDmut IVT, anti-RXR (DBD mutation: RXRa K156A/R161A, NR concentration 90 nM). Put plainly: PBM binding z-score (relative to random genomic background probes); higher = stronger binding; sequences stand for … in GC…GCGATTGACAGCGTAGAATGAAGG
The procedure, abridged: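 On custom Agilent 4×180K arrays, double-stranded probes with 34-nt variable regions carried direct-repeat seeds, single-nucleotide variants, half-site ablations or random human genomic background. Ligand-free nuclear receptor dimers were applied for 1 h, and binding was read with antibodies against each partner (one per run). Binding z-scores come from regression-normalized fluorescence, with the random background probes as reference.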
As to TCTTGTAGATCAATAGAGGTTAATAAAGTGCGCT, the PBM binding z-score amounted to 0.551. In turn, GGAACGAGGGCAAGTTGATATCAGAGTTTGATGG came in with a PBM binding z-score of 2.63. The figure for CGTCAAAGTTCAACTAAGGTAACGTGAAGCACGC is 4.62; for CTCGAAAGGTCGTGCTCAGGTGTGTATACCAAAC it is 2.5; for TCTAGTTGGTCACGGAGGTCACACATGACGGGTA it is 1.1. For CCGACTGGGGCATAAGGTTACCATAAGCCAGCCC, the PBM binding z-score was -0.574. TAGCCTAGGTCATGGGCTAGTATACCACGCGAAC: the PBM binding z-score is -0.132. CCTTCCGGGTCAAGGTTATAGCACGGGTGGTACG gave a PBM binding z-score of 0.695.

As to TCATATAGGTCATACAGGTGAAAGTCGGCATCTA, the PBM binding z-score turned out to be 2.68. As to ACTATTAGTTGACTTAGGGCAAACGATACGACGC, the PBM binding z-score is 0.703.

The sequence GAAACGAGGGCAAAGTTGATAGCATCTGTCGACG had a PBM binding z-score of 2.66. As to ACAGACAGGTGACTGAAGGTAACTCAGCTGGACG, the PBM binding z-score was -0.793.

TGAAGGAGGTTATAAGATCAGGGAACGTTGCAAA: the PBM binding z-score was -0.654. In the case of TATTGTAGATCAAGCAGGTTAAGAAAGCCTGAGT, the PBM binding z-score was -0.887.

TGTCAAAGTTCAAAGGTAACTTAAGTATCCACAC: the PBM binding z-score was determined as 4.5. For the sequence TCTTGTAGATCAAAGGTTACGAAAGCCGAAGCCT, the PBM binding z-score is 0.663. For the sequence ATATGTAGGTTAAGGGCCATTCAGGTTGGTTCGC, the PBM binding z-score is 0.622. Regarding TCTGCTAGGTCCGTTGGTCAGCTAACGAGCTGCC, the PBM binding z-score worked out at 0.392.

For CGTCAAAGTTCAAATAAGGTAACGTAAAGCACGC, the PBM binding z-score worked out at 4.78. For the sequence TCTATTAGTTGATTCGGGCAACCGAAACAGCGGA, the PBM binding z-score came out at 1.15. The figure for CATACAGGATCAGCTAGGCCAGAGTAGGGACGGC is -0.652. As for ACAGGCAGGTGAGTGAAGGTAACTCAGCTGGACG, the PBM binding z-score is -0.851.

CGTCCTAGGTCAGAGAGGTCAGTGAATGCCGAGT displayed a PBM binding z-score of 1.92.

For CAGACTAGGTCAGGGCCAGTATAGGAGGAACGTT, the PBM binding z-score was -0.345.

For the sequence GCGACCGGGGCATCAGCAGGTTACCATAACTTAA, the PBM binding z-score is -0.302.

Consider TCGAGTAGGTTAGTCGGTGCATTCAGCCAACATA, for which the PBM binding z-score is 0.415.

Consider TAGTCTAGGTCATTGGGCCAGTATAGTACGCATC, for which the PBM binding z-score came to 1.95. As to CTCGAAAGGTGGGTTGAGGTGAGTATACGGATAA, the PBM binding z-score is -0.0446. Sequence CCTACCGGGCCAAAAAGGTCATTGATGCCGATAA came in with a PBM binding z-score of 0.185. Turning to ACTATTAGTTGACTTAGGGCGACCGATACGACGC, the PBM binding z-score stood at 1.02. Regarding GGATCGAGGGCATTCGAGTTGATAGCATGGCGAT, the PBM binding z-score was 3.06.

ATCGAAAGGCCGAAGGTGAGTATACCCACCCGAA: the PBM binding z-score was -0.881. In the case of ATATGTAGGTTGCATCCGGGTCATTCAGGCTATG, the PBM binding z-score was 0.735. The sequence TAGCCTAGGTCATTGGGCCAGCATAGTACGCATC came in with a PBM binding z-score of 1.49.

The sequence ACAGAAAGGTGATGAAGGTAACTCAGGCTATCAT displayed a PBM binding z-score of 0.11. Consider CCTCGGAGGACAGAAGGTCAGCGCTGTCCGCTTT, for which the PBM binding z-score was 0.468.

Take CCTGCTAGGTCAATGGTCATCTAAAGCAGCTCGC: the PBM binding z-score is 1.79.

CCCTACGGGTCACGAGGTTATAGCACGACGAGCG: the PBM binding z-score was 1.19. In turn, GCTTGTAAATCAAGGTTAAGAAAGACTAAGCTAA showed a PBM binding z-score of 0.137. CATACAGGGTCAGCTAGGCCATAGTAGGGACGGC: the PBM binding z-score stood at 1.7.
